# Results from PubChem BioAssay (NCI).
# This is part of a sample that, as a whole, favours compounds with a hit. Of some 83,000 tested, about 20% had one in any assay.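 Cell lines were cultured in 96-well plates, exposed to a single compound concentration, and assessed for percent growth 48 hours later.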 Unmarked numbers belong to inactive results. Activity calls are given as the source filed them. Rule for the calls: active = growth percent below 10; inactive = the rest.
# Test system: 786-0 renal
# Assay: NCI-60 one-dose screen, 48 h (100 = growth as untreated, 0 = no growth, -100 = all killed)
# Conditions: 10 µM unless noted
row,SMILES,growth
1,O=c1ccc(N=Nc2ccccc2)ccc1Cl,48.8%
2,CCCCCCn1c(-c2ccc(C(=O)O/N=C(\N)c3ccc(OC)cc3)cc2)nc(-c2ccccc2)c1-c1ccccc1,-66.8% (active)
3,COc1ccc(C(=O)C[C@]2(O)C(=O)Nc3c(Cl)ccc(Cl)c32)cc1,55.9%
4,CCCCOc1nc2c(C)cccc2cc1-c1cc(-c2ccc(Cl)cc2)nc(-c2ccc(Cl)cc2)c1,102%
5,CSc1ncccc1C(=O)OCC(=O)Nc1oc(C)c2c(C)n[nH]c(=O)c12,91.6%
6,O=C(Oc1cccc2ccccc12)Oc1cccc2ccccc12,110%
7,COC(=O)[C@H](C)NC(=O)NC(=O)NC(=O)CI,63.9%
8,C[C@H](C(=O)Nc1ccc(S(N)(=O)=O)cc1)S(=O)(=O)c1ccccc1,101%
9,c1ccc2c(c1)Nc1ccncc1S2,109%
10,COc1ccc(C2CC(c3ccc(Nc4ccnc5cc(Cl)ccc45)cc3)=NN2C=O)cc1 (centres undefined),70.5%
11,O=C(CS(=O)c1oc(-c2cccs2)nc1S(=O)(=O)c1ccc(Br)cc1)c1ccccc1 (centres undefined),98.7%
12,O=C(N=c1oc2ccccc2cc1-c1cc2ccccc2[nH]1)Nc1ccc(Cl)cc1,94.6%
13,CCc1cccc2c3c(sc12)C(c1ccc(F)cc1)C(C#N)=C(N)O3 (centres undefined),30%
14,C/C(=C\C(=O)c1ccc(Cl)cc1)c1ccc(Cl)cc1,108%
15,COc1cc(/C=C/c2ccccc2)cc(OC)c1,97.9%
16,O=C(Nc1ccc(I)cc1F)c1cc(I)ccc1O,2.12% (active)
17,CCOc1cccc(NC2=C(Br)C(=O)C(C)=C(C)C2=O)c1,104%
18,Cc1nc(S(=O)(=O)c2ccccc2)c(S(=O)(=O)Cc2ccc([N+](=O)[O-])cc2)o1,89.1%
19,Nc1nc(Cl)cc(=O)n1Cc1ccccc1,101%

row,SMILES,growth
1,Oc1ccc(C#CCOc2ccccc2)cc1CNCCN(Cc1ccccn1)Cc1ccccn1,5.55% (active)
2,c1ccc(Nc2cc(-c3cccnc3)[nH]n2)cc1,98.1%
3,CNCCCNc1nc2ccccc2c2c(=O)c3cc(OC)ccc3sc12,79.1%
4,Cc1nc2ccccc2n1CC1C(=O)NC(=O)NC1=O,103%
5,COc1ccc(OC)c(/C=C/C(=O)N/N=C/c2ccc(Cl)cc2)c1,16.7%
6,Cc1ccc(S(=O)(=O)Oc2ccc(NC(=O)c3ccc(Cl)cc3)cc2)cc1,91.1%
7,Nc1nn(C(=O)Nc2ccc(Cc3ccccc3)cc2)c2ccc(Cl)cc12,64%
8,CC(=O)CC[C@H]1C(=O)N[C@@H](C(C)C)C(=O)N[C@@H](Cc2cc(O)cc(F)c2)C(=O)N2CCC[C@H](N2)C(=O)O[C@H](/C(C)=C/C=C/C(=O)OC(C)(C)C)C/C=C/C=C/[C@H](O)[C@H](C)[C@H]1O,36.2%
9,Cn1cc(-c2cc3ncnc(Nc4ccc(CC(=O)Nc5cc(C(C)(C)C)nn5C)cc4)c3s2)cn1,43.7%
10,Oc1c(I)cc(I)cc1CNCCCN(Cc1ccccn1)Cc1ccccn1,-95.4% (active)
11,COc1ccc(/C=C2\Oc3cc(OCCN4CCC(Cc5ccccc5)CC4)ccc3C2=O)cc1OC,78.4%
12,CC[C@H](C)C(=O)O[C@H]1CCC=C2C=C[C@H](C)[C@H](CC[C@@H]3CC=CC(=O)O3)[C@H]21,95.5%
13,Cc1cccc2c(=O)c3c(sc12)c(NCc1ccccc1)nc1ccccc13,100%
14,COc1cc(C2CC(c3ccc(N(C)C)cc3)=NN2C(C)=O)cc(OC)c1OC (centres undefined),24.1%
15,CCCCCCNC(=O)Oc1ccc(/C(=C(\C)c2ccc(Cl)cc2)c2ccc(OCCCN(C)C)cc2)cc1,56.8%
16,N[C@@H](Cc1ccccc1)[C@@H](O)C(=O)NCc1ccc(F)cc1,98.5%
17,COC(=O)/C=C1\S/C(=N\Nc2ccc([N+](=O)[O-])cc2[N+](=O)[O-])N(C2CCCCC2)C1=O,61.1%
18,O=C(O)c1cn(C2CC2)c2cc(N3CCN(C(=O)Nc4nc(-c5ccccc5)cs4)CC3)c(F)cc2c1=O,22.5%

# Test system: COLO 205 colon
# Assay: as above
# Conditions: 10 µM unless noted
row,SMILES,growth
1,O=c1ccc(N=Nc2ccccc2)ccc1Cl,68.4%
2,CCCCCCn1c(-c2ccc(C(=O)O/N=C(\N)c3ccc(OC)cc3)cc2)nc(-c2ccccc2)c1-c1ccccc1,-14% (active)
3,COc1ccc(C(=O)C[C@]2(O)C(=O)Nc3c(Cl)ccc(Cl)c32)cc1,7.6% (active)
4,CCCCOc1nc2c(C)cccc2cc1-c1cc(-c2ccc(Cl)cc2)nc(-c2ccc(Cl)cc2)c1,111%
5,CSc1ncccc1C(=O)OCC(=O)Nc1oc(C)c2c(C)n[nH]c(=O)c12,122%
6,O=C(Oc1cccc2ccccc12)Oc1cccc2ccccc12,127%
7,COC(=O)[C@H](C)NC(=O)NC(=O)NC(=O)CI,32%
8,C[C@H](C(=O)Nc1ccc(S(N)(=O)=O)cc1)S(=O)(=O)c1ccccc1,107%
9,c1ccc2c(c1)Nc1ccncc1S2,130%
10,COc1ccc(C2CC(c3ccc(Nc4ccnc5cc(Cl)ccc45)cc3)=NN2C=O)cc1 (centres undefined),89.4%
11,O=C(CS(=O)c1oc(-c2cccs2)nc1S(=O)(=O)c1ccc(Br)cc1)c1ccccc1 (centres undefined),106%
12,O=C(N=c1oc2ccccc2cc1-c1cc2ccccc2[nH]1)Nc1ccc(Cl)cc1,122%
13,CCc1cccc2c3c(sc12)C(c1ccc(F)cc1)C(C#N)=C(N)O3 (centres undefined),5.48% (active)
14,C/C(=C\C(=O)c1ccc(Cl)cc1)c1ccc(Cl)cc1,97.5%
15,COc1cc(/C=C/c2ccccc2)cc(OC)c1,114%
16,O=C(Nc1ccc(I)cc1F)c1cc(I)ccc1O,91.1%
17,CCOc1cccc(NC2=C(Br)C(=O)C(C)=C(C)C2=O)c1,123%
18,Cc1nc(S(=O)(=O)c2ccccc2)c(S(=O)(=O)Cc2ccc([N+](=O)[O-])cc2)o1,112%
19,Nc1nc(Cl)cc(=O)n1Cc1ccccc1,114%

row,SMILES,growth
1,Oc1ccc(C#CCOc2ccccc2)cc1CNCCN(Cc1ccccn1)Cc1ccccn1,13%
2,c1ccc(Nc2cc(-c3cccnc3)[nH]n2)cc1,106%
3,CNCCCNc1nc2ccccc2c2c(=O)c3cc(OC)ccc3sc12,-1.42% (active)
4,Cc1nc2ccccc2n1CC1C(=O)NC(=O)NC1=O,115%
5,COc1ccc(OC)c(/C=C/C(=O)N/N=C/c2ccc(Cl)cc2)c1,-48.9% (active)
6,Cc1ccc(S(=O)(=O)Oc2ccc(NC(=O)c3ccc(Cl)cc3)cc2)cc1,113%
7,Nc1nn(C(=O)Nc2ccc(Cc3ccccc3)cc2)c2ccc(Cl)cc12,34.9%
8,CC(=O)CC[C@H]1C(=O)N[C@@H](C(C)C)C(=O)N[C@@H](Cc2cc(O)cc(F)c2)C(=O)N2CCC[C@H](N2)C(=O)O[C@H](/C(C)=C/C=C/C(=O)OC(C)(C)C)C/C=C/C=C/[C@H](O)[C@H](C)[C@H]1O,51.7%
9,Cn1cc(-c2cc3ncnc(Nc4ccc(CC(=O)Nc5cc(C(C)(C)C)nn5C)cc4)c3s2)cn1,52.9%
10,Oc1c(I)cc(I)cc1CNCCCN(Cc1ccccn1)Cc1ccccn1,-34.2% (active)
11,COc1ccc(/C=C2\Oc3cc(OCCN4CCC(Cc5ccccc5)CC4)ccc3C2=O)cc1OC,19.1%
12,CC[C@H](C)C(=O)O[C@H]1CCC=C2C=C[C@H](C)[C@H](CC[C@@H]3CC=CC(=O)O3)[C@H]21,103%
13,Cc1cccc2c(=O)c3c(sc12)c(NCc1ccccc1)nc1ccccc13,87.2%
14,COc1cc(C2CC(c3ccc(N(C)C)cc3)=NN2C(C)=O)cc(OC)c1OC (centres undefined),19.2%
15,CCCCCCNC(=O)Oc1ccc(/C(=C(\C)c2ccc(Cl)cc2)c2ccc(OCCCN(C)C)cc2)cc1,23.8%
16,N[C@@H](Cc1ccccc1)[C@@H](O)C(=O)NCc1ccc(F)cc1,111%
17,COC(=O)/C=C1\S/C(=N\Nc2ccc([N+](=O)[O-])cc2[N+](=O)[O-])N(C2CCCCC2)C1=O,42.5%
18,O=C(O)c1cn(C2CC2)c2cc(N3CCN(C(=O)Nc4nc(-c5ccccc5)cs4)CC3)c(F)cc2c1=O,51%
